# Bioassay records deposited in PubChem BioAssay by several laboratories.
# Hits are enriched below; roughly 4.5% of the tested compounds scored in any of these assays.
# Efflux pump mplx: inhibitors of Candida efflux pumps in yeast, primary screen, S. cerevisiae, Nile Red, multiplex | S. cerevisiae Candida pump triplex | hit rate 0.44% among 330,000 | inhibition, % at 10 µM;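 active = plate passing quality check with inhibition over a set limit, or well fluorescence over plate mean plus 4 SD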;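 also: Nile Red retained in pooled yeast measured as flow cytometry median fluorescence; 0% = buffer negative control and 100% = Enniatin B positive control; higher means more Nile Red kept so more efflux inhibition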
# HDAC3 inhib: HDAC3 deacetylase inhibitors, primary screen, biochemical, fluorescence, cell-free homogeneous. Histone deacetylase 3 (Homo sapiens), O15379. recombinant HDAC3, fluorogenic peptide/trypsin coupled. inhibition, % at 8.3 µM. hit rate 0.15% among 320,000. AID 2718, 2010; in the data active = inhibition above about 26%, passing the limit was not always enough; inconclusive = no clear call, values can overlap the other calls
# GRK2 inh: compounds blocking aptamer binding on GRK2 – biochemical, human GRK2, bead flow cytometry, HTS, primary screen. Beta-adrenergic receptor kinase 1 (Homo sapiens), P25098. FAM-aptamer displacement from GRK2. inhibition of aptamer binding, % at 10 µM. hit rate 0.59% among 330,000. AID 488847, 2010;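 active = inhibition of aptamer binding above 40%, roughly 3 SD of noise, on plates passing a quality check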;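 also: median bead fluorescence of bound FAM aptamer so fluorescent compounds give negative values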
# Rce1 inh: yeast Rce1p protease inhibitors, primary screen, biochemical, fluorescence, cell-free homogeneous; hit rate 0.27% among 290,000; AID 2563, 2010; yeast membranes, quenched prenylated peptide cleavage fluorescence; calls only; CAAX prenyl protease 2 (Saccharomyces cerevisiae (strain ATCC 204508 / S288c)), Q03530;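 active = fall in fluorescence gain of 50% or more versus controls, with final raw signal at or below 3038400; inconclusive = same 50% fall but final raw signal above 3038400; inactive = fall in fluorescence gain under 50%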;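 also: plate controls were neutral control wells for no effect and wells lacking membranes for full effect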
# Target sequence (Q03530 whole entry, looked up): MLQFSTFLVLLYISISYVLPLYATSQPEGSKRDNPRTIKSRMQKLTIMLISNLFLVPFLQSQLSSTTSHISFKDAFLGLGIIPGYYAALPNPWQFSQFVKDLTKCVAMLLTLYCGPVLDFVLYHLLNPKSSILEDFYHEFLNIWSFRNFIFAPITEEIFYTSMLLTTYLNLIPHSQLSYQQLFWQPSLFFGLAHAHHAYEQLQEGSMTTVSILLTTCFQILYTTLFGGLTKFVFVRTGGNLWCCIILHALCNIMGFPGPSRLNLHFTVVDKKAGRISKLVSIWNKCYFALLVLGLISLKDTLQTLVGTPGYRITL
# ALR inh: inhibitors of human ALR sulfhydryl oxidase, primary screen, biochemical, H2O2 detection, HRP-luminol luminescence, single point | AID 485317, 2010 | hit rate 3.8% among 290,000 | inhibition, % (no concentration beside the values) | purified ALR, DTT oxidation;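 active = mean replicate inhibition above about 79%, with every replicate also reaching it, limit read from the data; inconclusive = only one of the two criteria met; inactive = mean below limit and not every replicate reaching it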
# Target sequence (P55789 whole entry, looked up): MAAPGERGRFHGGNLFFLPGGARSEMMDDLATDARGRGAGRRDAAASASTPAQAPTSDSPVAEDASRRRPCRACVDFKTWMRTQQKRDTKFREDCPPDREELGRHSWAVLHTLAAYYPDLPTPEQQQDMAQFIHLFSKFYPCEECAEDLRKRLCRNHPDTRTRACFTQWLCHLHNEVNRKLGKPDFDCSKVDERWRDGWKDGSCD
# Rtt109 HAT inh: inhibitors of C. albicans Rtt109/Vps75 HAT, primary screen, biochemical, ThioGlo CoA-SH fluorescence, plate reader; AID 540336, 2011; inhibition, % at 34.9 µM; Histone acetyltransferase RTT109 (Candida albicans (strain SC5314 / ATCC MYA-2876)), …; purified Rtt109/Vps75, 4 h; hit rate 0.16% among 330,000;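 active = inhibition of at least 50% in every replicate; inconclusive = best replicate reaches 50% inhibition but some replicates fall short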
# * hit, by the source's call; i = inactive; ? = inconclusive; nt = no result given; + = active, no number.
SMILES,Efflux pump mplx,HDAC3 inhib,GRK2 inh,Rce1 inh,ALR inh,Rtt109 HAT inh
COc1ccc(-n2nc(C(=O)NCC(=O)NCc3ccc(F)cc3)c3ccccc3c2=O)cc1,0,2,3,+,2,-2
COC(=O)c1sccc1Oc1ccc(Cl)cc1N1C(=O)CCC1=O,0,-3,2,i,-3,2
CCOC(=O)c1nnc(-c2cccs2)nc1Oc1ccccc1C(=O)OC,0,1,0,i,41,-2
CC(=O)Nc1ccc(S(=O)(=O)NCCC(=O)NC(C)c2cccs2)cc1 (stereo not drawn),0,-3,1,nt,12,-3
COc1ccc(CCN=C(N)Nc2nc(C)cc(C)n2)cc1,0,-8,2,i,-13,-5
CC(=O)Nc1cc(=O)c2cccnc2[nH]1,nt,nt,nt,nt,nt,1
Cc1ccc(CNC(=O)c2ccc(S(=O)(=O)N(C)C)cc2)n1C,0,2,3,i,-27,-9
C#CCOCCOCCOCCNc1nc(N2CCN(C(=O)CCCCCCCCCCNC(=O)[C@H](CCCCN)n3cc(C[C@@H](C)CC)nn3)CC2)nc(N2CCN(C(=O)CCCCCCCCCCNC(=O)[C@H](CCCCN)n3cc(C[C@@H](C)CC)nn3)CC2)n1,0,53*,0,i,-5,6
CCN1C[C@@H]2[C@@H]3C(=O)N(C)C(=O)[C@@H]3[C@](Cc3ccccc3)(C1=O)N2C(=O)c1ccc(Cl)cc1,nt,nt,nt,nt,nt,2
O=[N+]([O-])c1ccc(-c2cnc(SC(c3ccccc3)c3ccccc3)[nH]2)cc1,3,nt,2,+,nt,-3
Cc1cc([N+](=O)[O-])ccc1NC(=O)CCC(=O)N1CCCCCC1,0,1,6,i,-7,13
Cc1ccc(C)c(N2N=C(C(=O)OCC(=O)N(C)c3ccccc3)CCC2=O)c1,nt,nt,nt,nt,nt,-1
C=CC(=O)NC(NC(=O)C=C)c1ccccc1F,0,nt,0,i,1,-6
O=C(CSc1nc2nn(-c3ccccc3)c(=O)c-2c2n1CCCCC2)c1ccc(O)c(O)c1,0,-3,0,nt,92*,5
Cc1ccccc1CSCC(=O)Nc1c(C)n(C)n(-c2ccccc2)c1=O,0,-10,0,i,98*,0
COc1ccc(C(CC(=O)c2ccc(C)cc2)Nc2ccc([N+](=O)[O-])cc2)cc1 (stereo not drawn),0,16,0,i,-8,3
COc1cc(/C=N/Nc2nc3ccccc3[nH]2)cc(OC)c1O,0,17,0,i,99*,23
CCN1CCN(CCn2c(=S)[nH]c3cc4c(cc3c2=O)OCO4)CC1,0,8,0,i,92*,2
CC(=O)NNC(=O)CSc1nnc(-c2ccccc2)c(-c2ccccc2)n1,1,4,2,i,83*,-2
CCOC(=O)N1CCN(Cc2c(O)ccc3ccccc23)CC1,0,-1,0,i,-3,133*
CC(C)Cc1nnc(NC(=O)CCC(=O)N2CCN(c3ccccc3F)CC2)s1,0,-4,4,i,-1,0
O=C(CSCc1ccc([N+](=O)[O-])cc1)NC1CCCCCC1,0,6,4,i,99*,7
C[C@H]1CN([C@@H](C)CO)C(=O)c2cccc(NC(=O)Nc3ccc(C(F)(F)F)cc3)c2O[C@@H]1CN(C)S(=O)(=O)c1ccc(Cl)cc1,1,34*,0,nt,-4,4
N#Cc1c(-c2ccccc2)nc(SCC(=O)Nc2nnc(C(F)(F)F)s2)[nH]c1=O,0,3,2,i,15,-11
Cc1ccc(NC(=O)C2CCCN(S(=O)(=O)c3cccnc3)C2)c(C)c1 (stereo not drawn),0,-7,0,i,-2,-6
SMILES,Efflux pump mplx,HDAC3 inhib,GRK2 inh,Rce1 inh,ALR inh,Rtt109 HAT inh
Cc1ccc(-n2nc3c(=O)n(CC(=O)NCc4ccccn4)nc(C)c3c2C)cc1,0,-8,0,i,4,-5
Cc1cc(C)n2cc(CSC3=NCCS3)nc2n1,0,-50,0,+,28,-10
CN(CC(=O)Nc1n[nH]c(=S)s1)S(=O)(=O)c1cccc2cccnc12,0,4,4,i,36,1
Cc1cc(C)nc(SC2=CS(=O)(=O)c3ccccc32)n1,0,-2,0,nt,1,-7
CN1c2ccccc2Sc2cc(N)ccc21,0,-13,0,i,95*,9
Cc1ccc(Sc2ncccc2[N+](=O)[O-])cc1,2,-4,0,i,-26,-1
COc1ccc(NC(=S)Nc2ccc3snnc3c2)cc1,0,-10,0,i,97*,9
O=C1N(Cc2cccnc2)C[C@@H]2C[C@@H](c3cccc(Oc4ccccc4)c3)N3CCC[C@@]123,1,3,0,i,0,1
C(=N\Nc1ccccn1)/c1c[nH]c2ccccc12,0,11,4,i,99*,-1
COC(=O)c1ccc(S(=O)(=O)N2CCc3ccccc32)cc1,0,3,0,i,-22,-2
COc1ccc(N2CCN(C(=O)CNC(=O)c3cccc(Br)c3)CC2)cc1,0,-12,0,i,28,5
COc1ccc(CN2CCNC(=O)C2CC(=O)N(C)CCCN2CCOCC2)cc1C (stereo not drawn),0,1,0,i,-6,-2
O=C(CC(=O)Nc1cccc(F)c1)Nc1cccc(F)c1,0,-4,0,i,-6,-1
COc1ccc(NC(=O)CSc2nccn2Cc2ccco2)cc1,0,-4,0,i,99*,-8
Cc1c(C)c2ccc(OC(C)C(=O)NCCN3CCOCC3)c(C)c2oc1=O (stereo not drawn),0,-23,0,i,1,-28
O=C(O)c1ccc2c(=O)n3c(nc2c1)/C(=C/c1ccc(F)cc1)CC3,3,0,10,i,nt,-4
O=C(NCCN1CCN(c2ccccc2F)CC1)C1CCCN(S(=O)(=O)c2cnc[nH]2)C1 (stereo not drawn),0,3,1,i,88*,-1
O=C(Nc1cccc(-c2cn3ccsc3n2)c1)c1ccccc1,0,-9,1,i,91*,7
O=C(NCC1CC1)c1cc(-c2ccccc2)nn1CC1CC(c2cccc([N+](=O)[O-])c2)=NO1 (stereo not drawn),nt,3,nt,+,-10,-19
Fc1cccc(F)c1-n1c(CN2CCCC2)csc1=S,0,-4,0,i,-2,2
COc1ccc(CCNC(=O)CS(=O)Cc2nc(-c3ccccc3F)oc2C)cc1OC (stereo not drawn),0,4,0,i,99*,-4
